Among all 5,500 compounds or so, about 2,000 (36%) were called active. Another 18% or so got no clear call; they are omitted. No stated cut-off is given here; in the data, active means normalized growth mostly below about 0.91 (no sharp cut-off); inconclusive means no clear call, values can overlap the other calls; inactive means mostly above about 0.92. This is one part of the list.
Assay: chemical genetic growth profiling, strain panel (AID 1159580);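 further: tested at 20 µM; growth read once vehicle control cultures reached saturation at 30 °C; 1 = growth at the plate median or of vehicle wells; lower values mean less growth of the strain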
Settings: S. cerevisiae deletion strains, growth OD

Measured: normalized growth

[N-]=[N+]=CC(=O)OCC(N)C(=O)O (centres undefined)
inactive: locus YAL021C, strain ccr4, active compounds read low 0.994 | locus YAL026C, strain drs2, active compounds read low 0.988 | locus YAL030W, strain snc1, active compounds read low 1.02 | locus YBL061C, strain skt5, active compounds read low 1.01 | locus YBR009C, strain hhf1, active compounds read low 0.979 | locus YBR023C, strain chs3, active compounds read low 0.995 | locus YBR171W, strain sec66, active compounds read low 1.02 | locus YBR231C, strain swc5, active compounds read low 1.03 | locus YBR279W, strain paf1, active compounds read low 0.98 | locus YCL011C, strain gbp2, active compounds read low 0.983 | locus YCL016C, strain dcc1, active compounds read low 0.958 | locus YCL061C, strain MRC1, active compounds read low 1.02 | locus YCL069W, strain vba3, active compounds read low 1 | locus YCR088W, strain abp1, active compounds read low 1.01 | locus YDL005C, strain med2, active compounds read low 0.992 | locus YDL040C, strain nat1, active compounds read low 1 | locus YDR001C, strain nth1, active compounds read low 0.995 | locus YDR069C, strain doa4, active compounds read low 1.03 | locus YDR137W, strain rgp1, active compounds read low 0.99 | locus YDR159W, strain sac3, active compounds read low 0.978 | locus YDR195W, strain ref2 1.03 | locus YDR297W, strain sur2, active compounds read low 1.02 | locus YDR334W, strain swr1, active compounds read low 1 | locus YDR335W, strain msn5, active compounds read low 1.01 | locus YDR392W, strain spt3, active compounds read low 0.931 | locus YEL003W, strain gim4, active compounds read low 1.01 | locus YEL037C, strain rad23, active compounds read low 1 | locus YEL061C, strain CIN8 (second series), active compounds read low 1 | locus YER015W, strain faa2, active compounds read low 1.01 | locus YER016W, strain bim1, active compounds read low 0.995 | locus YER111C, strain swi4, active compounds read low 1 | locus YER155C, strain BEM2 (second series), active compounds read low 1.05 | locus YFR010W, strain ubp6, active compounds read low 1.01 | locus YGL167C, strain pmr1, active compounds read low 1.02 | locus YGL173C, strain kem1, active compounds read low 1.02 | locus YGL227W, strain vid30, active compounds read low 1.01 | locus YGL240W, strain doc1, active compounds read low 1.04 | locus YGL253W, strain hxk2, active compounds read low 0.973 | locus YHR013C, strain ard1, active compounds read low 1.01 | locus YHR027C, strain rpn1, active compounds read low 0.995 | locus YHR030C, strain SLT2, active compounds read low 0.967 | locus YHR079C, strain IRE1, active compounds read low 0.977 | locus YHR142W, strain chs7, active compounds read low 0.976 | locus YJL092W, strain hpr5, active compounds read low 1.01 | locus YJL095W, strain BCK1 (second series), active compounds read low 1.01 | locus YJL095W, strain BCK1, active compounds read low 0.977 | locus YJL115W, strain asf1, active compounds read low 1.01 | locus YJL129C, strain trk1, active compounds read low 1.01 | locus YJL154C, strain vps35, active compounds read low 1 | locus YJL164C, strain tpk1, active compounds read low 0.985 | locus YJL166W, strain qcr8, active compounds read low 1.05 | locus YJR066W, strain TOR1, active compounds read low 0.936 | locus YKL160W, strain elf1, active compounds read low 1.02 | locus YKR026C, strain gcn3, active compounds read low 1 | locus YKR091W, strain srl3, active compounds read low 1.01 | locus YLL001W, strain dnm1, active compounds read low 1.04 | locus YLL026W, active compounds read low 1.01 | locus YLL041C, strain sdh2, active compounds read low 1 | locus YLR027C, strain aat2, active compounds read low 1.01 | locus YLR113W, strain HOG1, active compounds read low 0.964 | locus YLR221C, strain rsa3, active compounds read low 0.976 | locus YLR258W, strain gsy2, active compounds read low 0.994 | locus YLR262C, strain YPT6 (second series), active compounds read low 1.02 | locus YLR320W, strain mms22, active compounds read low 0.991 | locus YLR342W, strain FKS1, active compounds read low 1.04 | locus YLR357W, strain rsc2, active compounds read low 1 | locus YLR370C, strain arc18, active compounds read low 1.01 | locus YLR384C, strain iki3, active compounds read low 1 | locus YML120C, strain ndi1, active compounds read low 1 | locus YMR058W, strain fet3, active compounds read low 1.01 | locus YMR125W, strain sto1, active compounds read low 0.984 | locus YMR129W, active compounds read low 0.999 | locus YMR205C, strain PFK2, active compounds read low 1.03 | locus YMR231W, strain pep5, active compounds read low 1 | locus YNL071W, strain lat1, active compounds read low 0.992 | locus YNL183C, strain NPR1, active compounds read low 0.937 | locus YNL209W, strain ssb2, active compounds read low 0.989 | locus YNL248C, strain rpa49, active compounds read low 0.976 | locus YNL322C, strain KRE1 (second series), active compounds read low 0.999 | locus YNR049C, strain mso1, active compounds read low 1 | locus YOR001W, strain rrp6, active compounds read low 1.02 | locus YOR070C, strain gyp1, active compounds read low 0.995 | locus YOR080W, strain dia2, active compounds read low 1.02 | locus YOR083W, strain WHI5, active compounds read low 0.992 | locus YOR106W, strain vam3, active compounds read low 1.03 | locus YOR231W, strain MKK1, active compounds read low 0.976 | locus YOR265W, strain rbl2, active compounds read low 0.998 | locus YOR270C, strain vph1, active compounds read low 1.03 | locus YOR290C, strain snf2, active compounds read low 0.961 | locus YPL051W, strain arl3, active compounds read low 1.01 | locus YPL078C, strain atp4, active compounds read low 1.03 | locus YPL106C, strain sse1, active compounds read low 0.966 | locus YPL240C, strain hsp82, active compounds read low 0.99 | locus YPL256C, strain CLN2, active compounds read low 1
